This is part of a sample that, as a whole, favours compounds with a hit. Of some 83,000 tested, about 20% had one in any assay.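 Assay: single dose, 48 h. Readout: percent growth (0 = no net growth; negative = cell death). Active: <10.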 Calls of active or inactive are those of the source.
Tests used:
Test in all cases: NCI-60 one-dose screen, 48 h (100 = growth as untreated, 0 = no growth, -100 = all killed)
Conditions in all cases: 10 µM unless noted
[1] = tested on: DU-145 prostate
[2] = tested on: K-562 leukemia
[3] = tested on: MALME-3M melanoma
[4] = tested on: MDA-MB-231 breast
[5] = tested on: RXF 393 renal
[6] = tested on: SF-268 CNS
[7] = tested on: SF-295 CNS
[8] = tested on: SF-539 CNS
[9] = tested on: UACC-257 melanoma
[10] = tested on: M14 melanoma
[11] = tested on: HCT-15 colon
[12] = tested on: HT29 colon
[13] = tested on: SNB-75 CNS
[14] = tested on: SNB-19 CNS
[15] = tested on: U251 CNS
[16] = tested on: PC-3 prostate
[17] = tested on: SK-MEL-5 melanoma
[18] = tested on: UACC-62 melanoma
[19] = tested on: LOX IMVI melanoma
[20] = tested on: SK-MEL-28 melanoma

Measured: growth

Cc1ccc(NC2=C(Cl)C(=O)c3nc(C)ccc3C2=O)cc1
inactive: [6] 66.8% | [7] 62.1% | [10] 29.1% | [12] 82.4% | [14] 47.3% | [15] 41.3% | [16] 29.9%
active: [1] -62.2% | [2] 6.64% | [3] -37.4% | [4] -80.3% | [5] -57.2% | [8] -85.6% | [9] -73.8% | [11] -77.1% | [13] -41.9% | [17] -90.8% | [18] -70.4% | [19] -78.2% | [20] -79%

Cc1cc(N2CCCC2)nc(N(CCCNc2ccnc3cc(Cl)ccc23)Cc2ccccn2)n1
active: [8] 9.89% | [10] -15.9%
inactive: [1] 62.7% | [2] 11.3% | [3] 39.4% | [4] 45.2% | [5] 25.8% | [6] 62.5% | [7] 66% | [9] 49.4% | [11] 32.3% | [12] 11.2% | [13] 77.4% | [14] 65.9% | [15] 55.3% | [16] 52% | [17] 50.9% | [18] 79.8% | [19] 32.3% | [20] 69.8%

CCn1cnc2c1c(=O)[nH]c(=O)n2CC1CCC(CNS(=O)(=O)c2ccc(OC3CCOCC3)c(F)c2)CC1 (stereo not given)
active: [13] 7.93%
inactive: [1] 76.8% | [2] 39.2% | [3] 58.2% | [4] 47.8% | [5] 53.1% | [6] 82.8% | [7] 58.5% | [8] 54.7% | [9] 59.8% | [10] 48.5% | [11] 86.6% | [12] 37.8% | [14] 59% | [15] 67.9% | [16] 45.9% | [17] 60.1% | [18] 24.1% | [19] 38.4% | [20] 64.1%

COc1ccc(/C=C(/C#N)n2nnc3cccc(F)c32)cc1
inactive: [2] 12.8% | [3] 32.5% | [6] 28.2% | [7] 16% | [9] 41.1% | [11] 13.2% | [14] 24.6% | [15] 14.3% | [16] 27.1% | [18] 17.9% | [20] 48.1%
active: [1] -10.7% | [4] 0.925% | [5] -37.9% | [8] -39.3% | [10] -27% | [12] 1.29% | [13] -43.5% | [17] -7.21% | [19] 5.5%

Cc1ccc2c(n1)C(=O)C(Cl)=C(Nc1ccccc1C(C)C)C2=O
inactive: [1] 63.2% | [2] 12% | [3] 42.5% | [4] 30.3% | [5] 83.6% | [6] 86.4% | [7] 101% | [8] 65.9% | [9] 24.9% | [10] 63% | [11] 27.6% | [12] 106% | [13] 85.7% | [14] 76.7% | [15] 80.4% | [16] 53.9% | [17] 69% | [18] 45.2% | [19] 14.7% | [20] 65.8%

COc1cccc(-c2nc(-c3ccc(NC(=O)OC(C)C)cc3)[nH]c2-c2ccnc(Br)c2)c1
inactive: [1] 36% | [3] 21.8% | [4] 37.3% | [6] 40.5% | [8] 10.5% | [9] 45.3% | [10] 29.9% | [12] 18.3% | [13] 23.6% | [14] 40.3% | [15] 32.7% | [16] 17.5% | [17] 21.9% | [20] 37.7%
active: [2] 6.01% | [5] -33.9% | [7] -35.6% | [11] 4.09% | [18] 9.86% | [19] 2.73%

S=c1nc(-c2ccccc2)oc(=NC2CCCCC2)n1C1CCCCC1
inactive: [1] 13.4% | [3] 94.9% | [4] 81.8% | [5] 81.5% | [6] 34.1% | [8] 65.2% | [9] 95% | [10] 84.8% | [11] 16.1% | [12] 49.5% | [13] 68.2% | [14] 28.7% | [15] 18.8% | [17] 66.1% | [18] 70.9% | [19] 30.1% | [20] 107%
active: [2] -42.6% | [7] 2.95% | [16] 3.69%

O=C(Nc1c2ccccc2nc2ccccc12)c1ccccc1CN1C(=O)c2ccccc2C1=O
inactive: [1] 27.3% | [2] 22.8% | [3] 31.2% | [4] 34.3% | [5] 43.9% | [6] 34.3% | [7] 31.7% | [8] 21.6% | [9] 38.5% | [10] 21% | [11] 19.2% | [12] 11.2% | [13] 60.1% | [14] 32.9% | [15] 27.1% | [16] 37.2% | [17] 39.5% | [18] 58.8% | [19] 22% | [20] 56.7%

COc1ccc(-c2c(C(=O)NS(C)(=O)=O)n(Cc3cccc(C(F)(F)F)c3)c3ccccc23)cc1
inactive: [1] 100% | [2] 87.7% | [3] 76.8% | [4] 95.5% | [5] 111% | [6] 95% | [7] 89.8% | [8] 98.3% | [9] 95.2% | [10] 94.6% | [11] 79.3% | [12] 97.5% | [13] 85.1% | [14] 93.2% | [15] 91% | [16] 70.7% | [17] 83% | [18] 88.4% | [19] 89.7% | [20] 99.1%

CCOC(=O)Cn1c(=O)c2c(c3ccccc3n2C)n2nnc(-c3ccccc3)c12
inactive: [1] 111% | [2] 84.8% | [3] 118% | [4] 103% | [5] 108% | [6] 95.2% | [7] 110% | [8] 102% | [9] 102% | [10] 97.6% | [11] 112% | [12] 100% | [13] 94.2% | [14] 104% | [15] 107% | [16] 103% | [17] 98.4% | [18] 102% | [19] 91.1% | [20] 107%

c1cc2nc(-c3cn[nH]c3)c3c(c2cc1-c1cn[nH]c1)C1CCC3C1 (stereo not given)
inactive: [1] 81.4% | [2] 65% | [3] 61.4% | [4] 53% | [5] 15.3% | [6] 77% | [7] 57.8% | [8] 66.7% | [9] 83.9% | [10] 69.3% | [11] 47.2% | [12] 81.8% | [14] 78.9% | [15] 72% | [16] 62.3% | [17] 60.2% | [18] 59.6% | [19] 69.1% | [20] 73.7%
active: [13] -1.68%

Cn1cc(-c2cc3ncnc(Nc4ccc(CC(=O)Nc5cc(C(C)(C)C)nn5C)cc4)c3s2)cn1
inactive: [1] 40.3% | [2] 17% | [3] 56.7% | [4] 47.7% | [6] 51.8% | [7] 58.1% | [8] 47.4% | [9] 83.9% | [10] 39.2% | [11] 54.8% | [12] 50% | [13] 56.3% | [14] 95.7% | [15] 61.2% | [16] 43.9% | [17] 49% | [18] 33.5% | [19] 33.6% | [20] 77.2%
active: [5] 9.8%

Cc1c(C(=O)/C=C/Nc2c(Cl)cc(S(N)(=O)=O)cc2Cl)sc2nc3ccccc3n12
inactive: [1] 107% | [2] 105% | [3] 105% | [4] 102% | [5] 115% | [6] 95.4% | [7] 101% | [8] 96.6% | [9] 105% | [10] 106% | [11] 105% | [12] 108% | [13] 93.6% | [14] 99.3% | [15] 107% | [16] 104% | [17] 104% | [18] 101% | [19] 97.3% | [20] 103%

CC([C@H]1CCC2C3CCC4C[C@@H](NC=O)CC[C@]4(C)C3CC[C@@]21C)N(C)C (stereo not given in full)
inactive: [1] 34.1% | [14] 44.6%
active: [2] -39.8% | [3] -57.6% | [4] -13.9% | [5] -51.2% | [6] -70% | [7] -38.8% | [8] -78.4% | [9] -48.3% | [10] -48.8% | [11] -59.7% | [12] -49.4% | [13] -1.26% | [15] 4.82% | [16] 5.08% | [17] -96.7% | [18] -51.3% | [19] -58.7% | [20] -94.2%

COc1ccc2c(c1)/C(=C/c1sc(=S)n(Cc3ccco3)c1O)C=N2
active: [13] 1.19%
inactive: [1] 33.5% | [2] 15.8% | [3] 49.1% | [4] 56.5% | [5] 48.7% | [6] 52.8% | [7] 27.8% | [8] 11.2% | [9] 61.3% | [10] 11.8% | [11] 17.8% | [12] 15.8% | [14] 44.5% | [15] 37% | [16] 61.6% | [17] 52.2% | [18] 38.9% | [19] 35.9% | [20] 47.4%
